NOD2-RIPK2 inh: blocks binding of human NOD2 to RIPK2; O43353; CHO BLA complementation NOD2-RIPK2, CCF4 ratio; inhibition, % at 4.98 µM; 360,000 tested, 0.38% active; AID 624267; in the data active = inhibition above about 21%;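 also: 0% = vehicle only and 100% = reference blocker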
TLR9-MyD88 inh: TLR9-MyD88 interaction inhibition | inhibition, % at 4.98 µM | AID 504734 | CHO BLA complementation TLR9-MyD88, CCF4 FRET ratio | 340,000 tested, 0.21% active;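 active = inhibition above the mean over all tested compounds plus 3 SD, cut at about 21% in these data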;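 also: 0% = DMSO only wells and 100% = clavulanate BLA inhibitor control wells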
PRMT1 inh: PRMT1 (human) inhibition, primary screen. Q99873. recombinant PRMT1, activity-based probe fluorescence polarization. inhibition, % at 2.79 µM. 370,000 tested, 1.3% active. AID 652257;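 active = inhibition above about 21% made by adding two undisclosed values, limit read from the data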
TLR4 MyD88 comp: blocks binding of human TLR4 to MyD88; HeLa CL3-4 TLR4/MyD88 BLA complementation, FRET ratio; inhibition, % at 8.4 µM; 200,000 tested, 0.18% active; AID 861; in the data active = inhibition above about 25%;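 also: 0% = vehicle and 100% = reference inhibitor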
ABHD5 PLIN5 PPI: blocks binding of human ABHD5 to perilipin-5; inhibition, % at 4 µM; 360,000 tested, 0.78% active; Split G. princeps luciferase complementation, luminescence, 4 h;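 active = inhibition above the mean inhibition across every tested compound plus 3 SD, cut at about 22% in these data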;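 also: 0% = DMSO only wells and the 100% control is not disclosed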
rCAG RNA binder: r(CAG) repeat RNA binding. TO-PRO-1 dye displacement fluorescence. inhibition, % at 3 µM. 370,000 tested, 1.3% active;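 active = inhibition above the plate cutoff, the mean of all test compounds on that plate plus 3 SD, cut at about 35% in these data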;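 also: 0% = DMSO alone and 100% = 100 µM mitoxantrone as full dye displacement; higher means more dye released from RNA so lower well fluorescence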
rCAG bind conf: r(CAG) RNA repeat binding, confirmation | shares compounds with rCAG RNA binder | TO-PRO-1 dye displacement fluorescence | inhibition, % at 3 µM | 4,300 tested, 70% active | AID 652065;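 active = inhibition above a per-plate cutoff, the mean inhibition of sample wells plus 3 SD, cut at about 35% in these data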;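 also: loss of TO-PRO-1 fluorescence as compound displaces dye from 1x1 AA loop RNA; 0% = DMSO only wells and 100% = 100 µM mitoxantrone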
DNA CAG counter: counter-screen for rCAG RNA binders: DNA CAG dye complex inhibitors; 4,300 tested, 94% active; d(CAG) DNA oligo TO-PRO-1 dye displacement, fluorescence; AID 652068; inhibition, % at 3 µM; shares compounds with rCAG RNA binder;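 active = inhibition above its plate's cutoff, the mean test-well inhibition plus 3 SD, cut at about 4.8% in these data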;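 also: 0% = DNA dye mix with DMSO and 100% = 100 µM mitoxantrone; hits displace the dye from DNA and so lower well fluorescence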
dCAG dye DR: DNA CAG dye complex inhibition, dose response counter-screen; shares compounds with rCAG RNA binder; DNA CAG/GTC duplex TO-PRO-1 dye displacement fluorescence; IC50, µM; 250 tested, 20% active; AID 686960; in the data active = IC50 below about 10 µM
* marks the source's active call; other numbers are inactive results; i = inactive; · = not tested or not shown. Sampled rows, rich in hits. Any-hit rate of the full collection: about 3.3%.

SMILES	NOD2-RIPK2 inh	TLR9-MyD88 inh	PRMT1 inh	TLR4 MyD88 comp	ABHD5 PLIN5 PPI	rCAG RNA binder	rCAG bind conf	DNA CAG counter	others
COc1cc(/C=C(/C#N)C(=O)Nc2ccc(Cl)cc2)ccc1Oc1nc(Cl)ncc1F	-2.7	-4.5	4.0	·	1.1	5.8	·	·
COc1ccc(NC(=O)C2c3ccccc3OCC(=O)N2CCc2ccccc2)cc1 (centres undefined)	11.4	·	0.8	·	-5.0	2.5	·	·
CC(CC(=O)Nc1ccc(Cl)c(S(=O)(=O)N2CCOCC2)c1)c1ccccc1 (centres undefined)	-9.5	-6.8	0.8	·	2.1	2.2	·	·
COc1ccc(C(=O)Nc2cccc(-c3cc4ccccc4oc3=O)c2)cc1[N+](=O)[O-]	-7.4	-27.8	-3.6	-21.7	4.4	7.7	·	·
O=C(Nc1nc2ccccc2s1)Nc1ccc(F)cc1F	-14.7	-1.9	-1.9	·	-6.6	6.8	·	·
CC1=Nc2ccccc2/C1=C\c1nc(-c2ccc(C(F)(F)F)cc2)oc1O	-5.3	4.5	-3.5	2.1	1.6	12.7	·	·
O=C(/C=C/c1ccco1)NC(=S)Nc1cccc(-c2nc3ccccc3o2)c1	-1.9	-2.2	9.5	-7.8	12.1	35.0*	21.8	12.7*
Cc1ccc(C(=O)Nc2nc(=O)n(C(=O)c3ccccc3Cl)s2)cc1	-2.8	0.0	-2.2	-2.7	-9.4	47.8*	63.4*	17.2*
O=C1c2ccccc2C(=O)c2c(/C=C/N3CCCCC3)ccnc21	-3.9	-5.2	5.6	·	-6.8	7.1	·	·
CN(C)C(CNC(=S)Nc1ccc(F)cc1)c1cccnc1 (centres undefined)	4.5	7.9	-2.5	1.6	-0.2	-1.2	·	·
O=C(NCc1ccco1)c1ccccc1NS(=O)(=O)c1ccc(Br)s1	-11.8	-1.1	7.7	-6.9	-1.2	44.2*	47.6*	16.4*
COC(=O)[C@]12C[C@H](CC(=O)NCCc3ccccc3OC)C(=O)N(Cc3ccc(Cl)cc3Cl)C1=C[C@H](C(C)C)O[C@@H]2C1CC1	·	·	-1.5	·	·	9.0	·	·
CC1(Cc2cccc(C(F)(F)F)c2)C(=O)Nc2ccc(-c3ccc(F)c(Cl)c3)cc21 (centres undefined)	-9.8	·	1.0	·	-16.0	3.5	·	·
COc1ccc(CCN(Cc2cccs2)S(=O)(=O)c2ccc(C(=O)O)cc2)cc1OC	6.0	-4.1	-0.2	-10.3	-2.8	36.5*	37.1*	5.5*
O=C(O)CSc1nc(-c2ccccc2)nc2c1oc1ccccc12	-8.6	-8.0	-1.2	6.1	0.8	58.8*	48.5*	13.6*
CCOc1ccc2[nH]c(=O)c(CN(Cc3ccco3)C(=O)c3cccc(F)c3)cc2c1	-6.5	-2.4	·	0.8	16.9	·	·	·
COc1ccccc1NC(=O)c1ccc(N2CC3CC(C2)c2cccc(=O)n2C3)c(NC(=O)c2ccncc2)c1 (centres undefined)	-7.1	-4.7	3.7	·	-0.8	3.3	·	·
CN(C)c1ccc(C2C=C(c3ccc(Cl)cc3OC(F)F)Nc3ncnn32)cc1 (centres undefined)	1.5	5.7	-2.0	·	-5.8	2.9	·	·
Cc1nnc(NC(=O)c2cc(-c3ccco3)nc3ccccc23)s1	5.3	4.9	17.9	·	4.2	37.2*	18.2	8.7*
O=C(NCc1ccccc1)/C(=C\c1ccc(F)cc1)NC(=O)c1ccco1	-5.7	-15.3	-0.2	·	-3.3	0.1	·	·
O=C(/C=C/c1cccs1)Nc1sc2c(c1C(=O)O)CCCC2	3.4	5.2	0.7	·	-12.7	53.0*	28.1	6.7*
Cc1ccc(/C=N/NC(=O)c2cccc(S(=O)(=O)N3CCOCC3)c2)o1	-2.7	5.8	0.3	-4.2	2.9	4.3	·	·
CC(C)(C)OC(=O)N[C@H](C(=O)OC(C)(C)C)c1ccc2ccccc2c1	-4.7	-3.6	-0.8	·	6.8	2.3	·	·
O=C(CSc1nnnn1-c1cccc2ccccc12)NC(C(=O)O)(c1ccccc1)c1ccccc1	-8.8	10.1	-0.8	-1.6	2.6	46.2*	35.6*	10.1*
Cc1ccc(S(=O)(=O)C2CCN(c3nc(-c4cccs4)nc4ccccc34)CC2)cc1	·	·	-0.7	·	·	·	·	·
SMILES	NOD2-RIPK2 inh	TLR9-MyD88 inh	PRMT1 inh	TLR4 MyD88 comp	ABHD5 PLIN5 PPI	rCAG RNA binder	rCAG bind conf	DNA CAG counter	others
O=C1NC(=S)/C(=C\c2ccc(-c3ccccc3Cl)o2)S1	-1.2	-3.7	67.1*	2.3	-4.4	79.8*	67.5*	34.5*
COCCn1c(C)cc(C2=NNC(=Nc3ccccc3)SC2)c1C	-9.8	8.6	6.5	-9.3	-6.2	12.1	·	·
CCOc1ccc(/C=C/C(=O)c2cc(Br)ccc(=O)c2O)cc1	-10.1	4.4	10.2	-4.9	19.0	60.6*	46.7*	22.3*
O=C(CSc1nc2ccccc2c(=O)n1-c1ccc(Cl)cc1)NNC(=S)Nc1ccccc1	·	·	5.3	·	·	48.9*	38.4*	16.7*
CCn1c(SCC(=O)N/N=C/c2c[nH]c3ccccc23)nnc1-c1ccc(C(C)(C)C)cc1	-14.9	-4.7	-4.1	11.9	11.7	1.3	·	·
COc1ccc(-c2c/c(=N\c3nc(-c4ccccc4)c(C)s3)c3ccccc3o2)cc1O	-1.7	2.9	-3.3	6.7	2.7	38.8*	33.9	14.8*
CCc1cc2ccc(C)cc2nc1SCC(=O)Nc1cc(OC)c(OC)cc1C(=O)O	4.0	-4.4	5.2	1.7	-3.4	44.9*	75.6*	28.3*	dCAG dye DR=i
O=C(O)c1cccc(NC(=O)c2cn(-c3ccccc3)nc2-c2ccc(F)cc2)c1	-1.8	-12.1	0.8	·	-5.8	38.4*	24.7	5.5*
O=C1NC(=O)/C(=C/c2ccc(-c3cc(C(=O)O)ccc3Cl)o2)S1	12.2	-13.9	6.4	·	-6.2	53.1*	52.1*	14.7*
CN(c1ccccc1)S(=O)(=O)c1nnc(NC(=O)c2ccco2)s1	-7.7	3.0	6.0	·	0.3	14.6	·	·
O=C(N/N=C/c1ccc(F)cc1)c1cc(-c2ccco2)nc2ccccc12	-1.8	-13.3	4.4	-6.3	3.4	45.0*	47.1*	30.3*
